# In the library only some 10% were active in any assay of this set; here they are far more common.
# GPT2 inhibitor: inhibitors of human GPT2 alanine aminotransferase; 0.25% of 100,000 active; AID 1671188; Potency, µM (doses to about 57.7 µM), inactives show at the top dose activity change, negative = inhibition, actives largely listed as inhibitors; Q8TD30; Recombinant GPT2, coupled pyruvate oxidase/HRP Amplex Red fluorescence; also: % is scaled to controls: 0 for no effect and ±100 for the full control effect; nearly all actives have a fitted effect of over 60% in size
#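 Recombinant GPT2 (10ng/uL) with 250uM a-KG and 2mM L-alanine, 30 min at room temperature, in HEPES pH 7.5 buffer. Pyruvate detected by pyruvate oxidase/HRP/Amplex Red fluorescence after 30 min in the dark; AOA (50uM) as positive control.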
# hNpr1 antagonist: antagonists of human natriuretic peptide receptor Npr1; 1.6% of 76,000 active; AID 1347048; Potency, µM (doses to about 46.3 µM), without a hit: at the highest dose activity change, negative = inhibition, most hits filed as inhibitors; HEK293 hNpr1 GloSensor cGMP, ANP-stimulated luminescence; P16066; calls by dose curve; also: % is scaled to controls: 0 for no effect and ±100 for the full control effect; nearly all actives have a fitted effect of over 60% in size
#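 HEK293 cells stably expressing human Npr1 and cGMP GloSensor pGS-40F, loaded 2 h with 2% GloSensor reagent, given compound 30 min at room temperature. Luminescence read before and 20 min after 0.1 nM hNppA.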
# HEK293 tox: cytotoxic compounds in HEK 293 cells; HEK 293 viability, ATP luminescence (CellTiter-Glo), 48-72 h; Potency, µM (highest dose often 115 µM), for the others: at the top dose activity change, negative = cytotoxicity, most hits filed as inhibitors; 6.6% of 94,000 active; AID 1345083; also: % is scaled to controls: 0 for no effect and ±100 for the full control effect; nearly all actives have a fitted effect of over 60% in size
#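 Cells seeded first (HEK 293, 250 cells/well), then compound added by pintool. Incubation ran 48 or 72 hr at 37 degree Celsius. CellTiter-Glo was added and luminescence imaged after 10 min at room temperature.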
# 3T3 cytotox: cytotoxic compounds in NIH 3T3 cells. 4.3% of 94,000 active. Potency, µM (doses to about 96.7 µM), for inactives: at the highest dose activity change, negative = cytotoxicity, actives largely listed as inhibitors. NIH 3T3 viability, CellTiter-Glo ATP luminescence, 48-72 h; also: % is scaled to controls: 0 for no effect and ±100 for the full control effect; nearly all actives have a fitted effect of over 55% in size
#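 Cytotoxicity was measured by CellTiter-Glo ATP luminescence after 48 or 72 h compound exposure at 37 °C. Mouse NIH 3T3 fibroblasts were seeded at 400 cells/well and dosed by 23 nL pin transfer.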
# Luciferase inh: inhibitors of firefly (Photinus pyralis) luciferase | P08659 | purified P. pyralis luciferase, luminescence, biochemical | Potency, µM (doses to about 115 µM), actives largely listed as inhibitors | 2.5% of 76,000 active | AID 1347043; also: % is scaled to controls: 0 for no effect and ±100 for the full control effect; nearly all actives have a fitted effect of over 65% in size
# Target sequence (P08659 whole entry, looked up): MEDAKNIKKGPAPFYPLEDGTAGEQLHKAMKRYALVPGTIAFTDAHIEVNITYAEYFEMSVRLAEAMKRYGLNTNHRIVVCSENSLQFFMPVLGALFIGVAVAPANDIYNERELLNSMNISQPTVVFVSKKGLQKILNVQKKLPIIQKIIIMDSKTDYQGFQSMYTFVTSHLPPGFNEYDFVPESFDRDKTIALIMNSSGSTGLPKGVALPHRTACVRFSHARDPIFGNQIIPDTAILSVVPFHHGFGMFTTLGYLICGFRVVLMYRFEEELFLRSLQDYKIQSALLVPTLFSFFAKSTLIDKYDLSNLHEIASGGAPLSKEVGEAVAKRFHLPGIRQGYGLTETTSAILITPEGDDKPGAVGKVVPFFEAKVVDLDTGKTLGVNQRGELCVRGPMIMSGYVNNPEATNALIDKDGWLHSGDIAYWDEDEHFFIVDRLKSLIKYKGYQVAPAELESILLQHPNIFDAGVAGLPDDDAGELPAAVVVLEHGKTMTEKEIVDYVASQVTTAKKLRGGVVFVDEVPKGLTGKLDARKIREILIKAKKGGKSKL
#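 FLuc 10nM, D-luciferin 10uM, ATP 10uM, Mg acetate 10mM, Tris acetate pH 7.5, Tween/BSA; cpd qHTS; enzyme added last; CCD luminescence.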
# NPR1 antag cnf: hNpr1 antagonism, confirmation assay | shares compounds with hNpr1 antagonist | HEK293 hNpr1 cGMP GloSensor luminescence, ANP-stimulated | Potency, µM (highest dose often 57.6 µM), without a hit: at the highest dose activity change, negative = inhibition, hits mostly inhibitors | 76% of 1,400 active; calls by dose curve; also: nearly all actives have a fitted effect of over 70% in size
# Npr2 selectivity: hNpr2 antagonism, selectivity versus Npr1; shares compounds with hNpr1 antagonist; HEK293 hNpr2 GloSensor cGMP luminescence, CNP-stimulated; Potency, µM (titrated, usually from 57.6 µM), for the others: at the highest dose activity change, negative = inhibition, usual class: inhibitors; 67% of 1,400 active; calls by dose curve; also: nearly all actives have a fitted effect of over 70% in size
# FLuc inh counter: inhibits firefly luciferase, false Npr1 antagonist flag; shares compounds with hNpr1 antagonist; purified FLuc enzyme, luminescence, Km substrate; Potency, µM (top dose mostly 57.6 µM), for inactives: at the top dose activity change, negative = inhibition, hits mostly inhibitors; 0.7% of 1,400 active; AID 1347047; also: 0% is about no effect
# GloSensor cGMP: counter-screen for Npr1 antagonists: GloSensor control cell line | HEK293 GloSensor cGMP, SNP-stimulated, luminescence | 69% of 1,400 active | shares compounds with hNpr1 antagonist | Potency, µM (top dose mostly 57.6 µM), inactives show top-dose activity change, negative = inhibition, most hits filed as inhibitors; calls by dose curve; also: % is scaled to controls: 0 for no effect and ±100 for the full control effect; nearly all actives have a fitted effect of over 70% in size
# * = called active by the depositor; i = inactive; ? = inconclusive; nt = no result shown; [ ] = remark or other dose. Unless noted, calls follow the shape of the dose curve; as a rule, active = well fitted curve in the direction sought with a large enough effect; inconclusive = small, poorly fitted or top-dose-only effect, or another doubt; inactive = no such curve, though single readings can be large; an effect the other way counts as inactive or inconclusive. Potency is read from the fitted curve at half-maximal effect.
SMILES,GPT2 inhibitor,hNpr1 antagonist,HEK293 tox,3T3 cytotox,Luciferase inh,NPR1 antag cnf,Npr2 selectivity,FLuc inh counter,GloSensor cGMP
COc1ccc(NC(=O)N[C@H]2CO[C@H]3[C@@H]2OC[C@H]3OC(=O)Nc2ccc(Oc3ccccc3)cc2)cc1,3%,13µM*,18µM*,?,i,14µM*,17µM*,-10%,12µM*
OC1CC(c2cc(NCCOCc3ccc(Cl)cc3)ncn2)C1 (centres undefined),-1%,11µM*,?,?,i,22µM*,?,-3%,22µM*
Cc1cc(=O)n(CC(=O)Nc2cccc(Cl)c2)c(N2CCc3ccccc3C2)n1,i,20µM*,?,14µM*,i,-30%,-23%,1%,?
CN(C)C(=O)C1CN(c2cccc(Cl)c2)C(=O)N1 (centres undefined),-3%[88.5 µM],25%[70.6 µM],-8%[172 µM],-8%[138 µM],i,nt,nt,nt,nt
COc1nccc(N2CCC(CC(=O)N3CCCN(c4ncccn4)CC3)CC2)n1,i,22µM*,?,-31%,i,24µM*,?,3%,?
CCNC(=O)CC1=CSC2=NC(C)=C(C(=O)Nc3ccccc3)C(c3ccc(F)cc3)N12 (centres undefined),i,?,?,-12%,i,?,-28%,-2%,-18%
O=C1CC(c2ccccc2)N(C(=O)Cc2cccnc2)CCCCCN1 (centres undefined),i,6%,-10%,-2%,i,nt,nt,nt,nt
CCCCNC(=O)COc1ccc(NC(=O)C2CC2)cn1,2%,0%,-2%,-10%,i,nt,nt,nt,nt
O=S(=O)(c1ccc2c(c1)CCC2)N1CC(n2cnnc2C2CCOCC2)C1,i,nt,-18%,-24%,nt,nt,nt,nt,nt
Fc1ccc(CN2CCOC[C@H]2c2ncc(-c3ccc(F)cc3F)[nH]2)cc1,3%[88.5 µM],?,79µM*,?,i,?,?,-23%[86.2 µM],?
COc1cc(Cl)ccc1C(=O)N1CCC(Cc2nc(-c3ccc(F)cc3)no2)CC1,i,5.6µM*,?,11µM*,i,4.8µM*,6.1µM*,1%,6.9µM*
CCCN(CC1CCOC1)C(=O)Nc1ccccc1Cl (centres undefined),-11%,0%,2%,i,i,nt,nt,nt,nt
COc1ccc(C2Cn3cnc(C(=O)N4CCC(C(=O)NCc5ccc(F)cc5)CC4)c3CO2)cc1 (centres undefined),-10%,-1%,-3%,0%,i,nt,nt,nt,nt
CC1(C)[C@H](Cc2cc(CN3CCN(c4ccccc4)CC3)on2)C[C@@H]1NC(=O)NCc1ccccc1,1%,11µM*,25µM*,?,i,22µM*,?,7%,17µM*
CCC(=O)N(C1CCOCC1)C1CCN(Cc2cccnc2)CC1,i,2%,-4%,-20%,i,nt,nt,nt,nt
CC(C)c1ccc(OCC(=O)c2ccc3c(c2)N(CCCC(=O)NCC2CC2)C(=O)CO3)cc1,i,1%,-33%,-13%,i,nt,nt,nt,nt
Cc1ccc(C(=O)N2CCCCCCNC(=O)[C@@H]3CCCC[C@@H]32)c(=O)[nH]1,-11%,1%,-6%,-2%,i,nt,nt,nt,nt
CCn1ccc(C(=O)N2CCCCCNC(=O)[C@H]3C[C@H](C(=O)N4CCc5ccccc5C4)C[C@H]32)n1,i,-13%,-14%,-22%,i,nt,nt,nt,nt
CN(C)C(=O)Cc1c[nH]c2ncc(-c3cnn(C)c3)cc12,?,7%[70.6 µM],-23%[230 µM],?,i,nt,nt,nt,nt
COc1cc(Nc2nc(-c3cccc(OC)c3OC)no2)cc(OC)c1OC,-38%,-23%,?,?,i,nt,nt,nt,nt
CN(C)C(=O)C1CCCN(c2ccnc3ccnn23)C1 (centres undefined),-5%[88.5 µM],nt,-10%[172 µM],-28%[138 µM],nt,nt,nt,nt,nt
CN1CCCN(C(=O)c2nc3sccn3c2CN2C[C@]3(C)C[C@H]2CC(C)(C)C3)CC1,?,0%,-17%,-9%,i,nt,nt,nt,nt
Cc1ccc2c(c1)nc1n2[C@@H](CNS(=O)(=O)Cc2ccccc2)COC1,-5%[88.5 µM],22µM*,?,?,i,35µM*,35µM*,-1%[86.2 µM],28µM*
COc1ccc(CN2CCc3nc(C(=O)NCCOc4ccccc4)oc3CC2)cn1,-1%[88.5 µM],?,?,?,i,44µM*,?,-1%[86.2 µM],?
Cc1cc2c(N3CCC(NCc4noc(C5CCC5)n4)CC3)ncnc2s1,-1%,2µM*,?,?,i,1.5µM*,3.1µM*,2%,1.7µM*
SMILES,GPT2 inhibitor,hNpr1 antagonist,HEK293 tox,3T3 cytotox,Luciferase inh,NPR1 antag cnf,Npr2 selectivity,FLuc inh counter,GloSensor cGMP
O=C1N(C2CCCCC2)C[C@H]2CN(Cc3ccc(C(F)(F)F)cc3)CCN12,i,13µM*,?,?,i,16µM*,20µM*,-14%[86.2 µM],16µM*
O=C(Cc1c[nH]c2ccccc12)N1CCCN(c2cc(-c3ccc(Br)cc3)[nH]n2)CC1,?,16µM*,?,35µM*,i,24µM*,27µM*,-7%,27µM*
O=C(c1ccccc1)N1CCc2sc(C(=O)N3CCN(c4ccc(F)cc4)CC3)cc2C1,-8%,7.1µM*,?,?,i,9.7µM*,11µM*,1%,6.9µM*
Cc1cccc2c1nc1n2[C@@H](CNCc2ccc(S(C)(=O)=O)cc2)COC1,i,25µM*,?,?,i,31µM*,35µM*,0%[86.2 µM],22µM*
Cc1ccccc1CN1Cc2nc(NCc3cccc(F)c3)ccc2OCC1=O,-30%[88.5 µM],?,?,79µM*,i,40µM*,35µM*,0%[86.2 µM],40µM*
CC1CCC2(CC1)NC(=O)N(CC(=O)Nc1ccc(C(F)(F)F)cc1)C2=O (centres undefined),i,1%,?,?,i,nt,nt,nt,nt
CCC(Cn1cnc(-c2ccccc2)c1-c1ccc(C#N)cc1)N1CCN(C)CC1 (centres undefined),-6%,11µM*,79µM*,?,i,24µM*,17µM*,3%,-6%

# High-throughput results from PubChem.
